Compounds without any hit were thinned out: in the full panel of roughly 83,000, 20% have a hit.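 Values shown are percent growth following 48 h exposure of cells in 96-well plates to a single concentration of compound; below 10 was considered active.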 Activity calls are given as the source filed them.
Tests used:
Experiment in all cases: NCI-60 one-dose screen, 48 h (100 = growth as untreated, 0 = no growth, -100 = all killed)
Details in all cases: 10 µM unless noted
SR leukemia = system: SR leukemia
RPMI-8226 leukemia = system: RPMI-8226 leukemia
OVCAR-8 ovarian = system: OVCAR-8 ovarian
OVCAR-5 ovarian = system: OVCAR-5 ovarian
OVCAR-4 ovarian = system: OVCAR-4 ovarian
SK-OV-3 ovarian = system: SK-OV-3 ovarian
IGROV1 ovarian = system: IGROV1 ovarian
OVCAR-3 ovarian = system: OVCAR-3 ovarian
NCI/ADR-RES ovarian = system: NCI/ADR-RES ovarian
HS 578T breast = system: HS 578T breast

Measured: growth

CCCCCCCCCCCCCCCCCCOP(=O)(O)O
inactive: SR leukemia 103% | RPMI-8226 leukemia 100% | OVCAR-8 ovarian 97.5% | OVCAR-5 ovarian 103% | OVCAR-4 ovarian 117% | SK-OV-3 ovarian 109% | IGROV1 ovarian 110% | OVCAR-3 ovarian 113% | NCI/ADR-RES ovarian 108%

CC(=O)/C(=C/c1ccc(-c2ccccc2)cc1)C(=O)c1ccccc1
inactive: RPMI-8226 leukemia 39.9% | OVCAR-8 ovarian 84.5% | OVCAR-5 ovarian 106% | OVCAR-4 ovarian 85.8% | SK-OV-3 ovarian 95.4% | IGROV1 ovarian 91% | OVCAR-3 ovarian 89.4% | HS 578T breast 102% | NCI/ADR-RES ovarian 93.1%
active: SR leukemia 5.97%

CN1C(=O)C(=Cc2coc3ccc(Br)cc3c2=O)C(=O)N(C)C1=O
inactive: SR leukemia 126% | RPMI-8226 leukemia 108% | OVCAR-8 ovarian 98.5% | OVCAR-5 ovarian 114% | OVCAR-4 ovarian 118% | SK-OV-3 ovarian 96.3% | IGROV1 ovarian 101% | OVCAR-3 ovarian 105% | NCI/ADR-RES ovarian 97.9%

O=C1CCNC1
inactive: SR leukemia 106% | RPMI-8226 leukemia 102% | OVCAR-8 ovarian 100% | OVCAR-5 ovarian 105% | OVCAR-4 ovarian 97.8% | SK-OV-3 ovarian 107% | IGROV1 ovarian 118% | OVCAR-3 ovarian 109% | HS 578T breast 114% | NCI/ADR-RES ovarian 110%

CC1(C)N=C(N)N=C(N)N1c1cccc(CCCCOc2ccccc2)c1
active: RPMI-8226 leukemia 8.3%
inactive: SR leukemia 31.6% | OVCAR-8 ovarian 19.9% | OVCAR-5 ovarian 29.6% | OVCAR-4 ovarian 61% | SK-OV-3 ovarian 41.8% | IGROV1 ovarian 26.6% | OVCAR-3 ovarian 26.5% | NCI/ADR-RES ovarian 107%

CCOC(=O)C1=C(c2ccccc2)NC(=O)NC1CN1C(=O)c2ccccc2C1=O (centres undefined)
inactive: RPMI-8226 leukemia 97.9% | OVCAR-8 ovarian 111% | OVCAR-5 ovarian 100% | OVCAR-4 ovarian 107% | SK-OV-3 ovarian 113% | IGROV1 ovarian 98.4% | OVCAR-3 ovarian 111% | HS 578T breast 105% | NCI/ADR-RES ovarian 103%
active: SR leukemia -32.9%

Cc1ccc(S(=O)(=O)N/N=C2\CC3CCC2C3)cc1 (centres undefined)
inactive: SR leukemia 103% | RPMI-8226 leukemia 104% | OVCAR-8 ovarian 102% | OVCAR-5 ovarian 98.9% | OVCAR-4 ovarian 115% | SK-OV-3 ovarian 93.9% | IGROV1 ovarian 101% | OVCAR-3 ovarian 113% | HS 578T breast 115% | NCI/ADR-RES ovarian 119%

Oc1ccccc1/C=N/N=C/c1c(O)ccc2ccccc12
inactive: SR leukemia 55.4% | RPMI-8226 leukemia 96.6% | OVCAR-8 ovarian 80.6% | OVCAR-5 ovarian 102% | OVCAR-4 ovarian 85.4% | SK-OV-3 ovarian 90.8% | IGROV1 ovarian 47.9% | OVCAR-3 ovarian 80.5% | HS 578T breast 101% | NCI/ADR-RES ovarian 92.5%

CCOC(=O)c1c(C)oc2ncnc(Nc3ccc(NC(=O)Nc4cccc(Cl)c4)cc3)c12
inactive: SR leukemia 53.6% | RPMI-8226 leukemia 46.1% | OVCAR-8 ovarian 50.2% | OVCAR-5 ovarian 122% | OVCAR-4 ovarian 73.7% | SK-OV-3 ovarian 93.3% | IGROV1 ovarian 78.4% | OVCAR-3 ovarian 80.9% | HS 578T breast 80.6% | NCI/ADR-RES ovarian 43.8%

CCn1cnc(C[C@H](NC(=O)[C@@H](NC(=O)Nc2cc(C(F)(F)F)cc(C(F)(F)F)c2)C(C)(C)C)C(=O)OC)c1
active: SR leukemia -38.1% [100 µM] | RPMI-8226 leukemia -58.6% [100 µM] | OVCAR-8 ovarian -79.5% [100 µM] | OVCAR-5 ovarian -92.8% [100 µM] | OVCAR-4 ovarian -82.7% [100 µM] | SK-OV-3 ovarian -100% [100 µM] | IGROV1 ovarian -71.5% [100 µM] | OVCAR-3 ovarian -96.5% [100 µM] | HS 578T breast -2.17% [100 µM] | NCI/ADR-RES ovarian 7.32% [100 µM]

CCCC(=O)NNc1[nH]c(-c2cc(OC)c(OC)c(OC)c2)cc1C(=O)OCC
inactive: SR leukemia 68.2% | RPMI-8226 leukemia 101% | OVCAR-8 ovarian 108% | OVCAR-5 ovarian 92.8% | OVCAR-4 ovarian 118% | SK-OV-3 ovarian 110% | IGROV1 ovarian 22.6% | OVCAR-3 ovarian 92.6% | HS 578T breast 105% | NCI/ADR-RES ovarian 114%

CCN(CC)CCCNc1c2ccc(Cl)cc2nc2ccc(OC)cc12
inactive: HS 578T breast 34.1%
active: SR leukemia -30.3% | RPMI-8226 leukemia -21.5% | OVCAR-8 ovarian 4.01% | OVCAR-5 ovarian 3.61% | OVCAR-4 ovarian -35.2% | SK-OV-3 ovarian 3.94% | IGROV1 ovarian 6.62% | OVCAR-3 ovarian -11.5% | NCI/ADR-RES ovarian 0.48%

COc1ccc(Cn2cc3c(c2-c2ccc(OC)cc2)CCc2cnoc2-3)cc1
inactive: RPMI-8226 leukemia 16.7% | OVCAR-8 ovarian 23.8% | OVCAR-5 ovarian 52.2% | OVCAR-4 ovarian 35.9%
active: SR leukemia 1.81% | SK-OV-3 ovarian 3.54% | IGROV1 ovarian -2.82% | OVCAR-3 ovarian -18.2% | HS 578T breast -2.76% | NCI/ADR-RES ovarian -3.57%

COC(=O)c1ccc2[nH]c(O)c(C(=Nc3ccc(N(C)C(=O)CN4CCN(C)CC4)cc3)c3cccc(OC)c3)c2c1
active: SR leukemia -3.85% | RPMI-8226 leukemia 4.7% | SK-OV-3 ovarian -0.652% | IGROV1 ovarian 1.75% | HS 578T breast 6.7%
inactive: OVCAR-8 ovarian 23.7% | OVCAR-5 ovarian 33.8% | OVCAR-4 ovarian 25.4% | OVCAR-3 ovarian 10.5% | NCI/ADR-RES ovarian 99.5%

O=C(Nc1ccc(Cl)cn1)C1(c2ccccc2)CCCCC1
inactive: RPMI-8226 leukemia 93% | OVCAR-8 ovarian 113% | OVCAR-5 ovarian 102% | OVCAR-4 ovarian 91.6% | SK-OV-3 ovarian 117% | IGROV1 ovarian 534% | OVCAR-3 ovarian 118% | HS 578T breast 107% | NCI/ADR-RES ovarian 125%
active: SR leukemia -14.5%

O=C(CCCC(=O)Nc1ccc(Cn2nnc3cc(Cl)c(Cl)cc32)cc1)Nc1ccc(CN2N=NC3C=C(Cl)C(Cl)=CC32)cc1 (centres undefined)
inactive: SR leukemia 79.2% | RPMI-8226 leukemia 64.4% | OVCAR-8 ovarian 76.3% | OVCAR-5 ovarian 95.8% | OVCAR-4 ovarian 65.6% | SK-OV-3 ovarian 86.3% | IGROV1 ovarian 81.1% | OVCAR-3 ovarian 87.7% | HS 578T breast 91.5% | NCI/ADR-RES ovarian 83.1%

CCOC(=O)c1sc(NS(=O)(=O)c2ccccc2)nc1C
active: IGROV1 ovarian 6.87%
inactive: SR leukemia 102% | RPMI-8226 leukemia 120% | OVCAR-8 ovarian 114% | OVCAR-5 ovarian 107% | OVCAR-4 ovarian 111% | SK-OV-3 ovarian 106% | OVCAR-3 ovarian 133% | HS 578T breast 111% | NCI/ADR-RES ovarian 114%

S=C(N/N=C/c1cc(Cl)cc(Cl)c1)NC12CC3CC(CC(C3)C1)C2
inactive: SR leukemia 20% | RPMI-8226 leukemia 73.8% | OVCAR-8 ovarian 56.8% | OVCAR-5 ovarian 85.7% | OVCAR-4 ovarian 23.4% | SK-OV-3 ovarian 66.7% | IGROV1 ovarian 78.1% | OVCAR-3 ovarian 58.2% | NCI/ADR-RES ovarian 77%

COc1ccc(C(=O)NCCNc2nccc(-c3c(-c4ccc(F)cc4)nc4sccn34)n2)cc1
inactive: SR leukemia 44.1% | RPMI-8226 leukemia 40.5% | OVCAR-8 ovarian 49.4% | OVCAR-5 ovarian 62.4% | OVCAR-4 ovarian 80.5% | SK-OV-3 ovarian 70.6% | IGROV1 ovarian 31% | OVCAR-3 ovarian 80.7% | HS 578T breast 28.7% | NCI/ADR-RES ovarian 62.3%

COc1ccc2nc3cc(Cl)ccc3c(NCCCNC(C)=O)c2c1
inactive: SR leukemia 21% | RPMI-8226 leukemia 37.2% | OVCAR-8 ovarian 26.8% | OVCAR-5 ovarian 39.1% | OVCAR-4 ovarian 49.2% | SK-OV-3 ovarian 49.7% | IGROV1 ovarian 36.2% | OVCAR-3 ovarian 45.8% | HS 578T breast 60.4% | NCI/ADR-RES ovarian 41.4%

COc1ccccc1Cn1cc2c(c1)-c1oncc1CC2
inactive: SR leukemia 16% | RPMI-8226 leukemia 32.5% | OVCAR-8 ovarian 36.2% | OVCAR-5 ovarian 35.2% | OVCAR-4 ovarian 49.2% | IGROV1 ovarian 16.2%
active: SK-OV-3 ovarian -18.2% | OVCAR-3 ovarian -29.3% | HS 578T breast 8.86% | NCI/ADR-RES ovarian -2.96%

C/C(=C\c1ccc2ccccc2c1)[N+](=O)[O-]
active: SR leukemia 4.41% | RPMI-8226 leukemia -33.9% | IGROV1 ovarian -20% | OVCAR-3 ovarian -76.6%
inactive: OVCAR-8 ovarian 11.7% | OVCAR-5 ovarian 82.6% | OVCAR-4 ovarian 87.6% | SK-OV-3 ovarian 99.4% | NCI/ADR-RES ovarian 88.4%

COc1ccc(Nc2c3ccccc3nc3ccccc23)cc1
inactive: RPMI-8226 leukemia 28.1% | OVCAR-8 ovarian 14.7% | OVCAR-5 ovarian 36.4% | OVCAR-4 ovarian 41.5% | SK-OV-3 ovarian 36.1% | IGROV1 ovarian 22.1% | OVCAR-3 ovarian 28.3% | HS 578T breast 59.5% | NCI/ADR-RES ovarian 28.1%
active: SR leukemia 1.46%

COc1cccc(Cn2cc3c(c2)-c2oncc2CC3)c1
active: SK-OV-3 ovarian 1.4% | OVCAR-3 ovarian -30.4% | HS 578T breast 8.85% | NCI/ADR-RES ovarian 6.75%
inactive: SR leukemia 13.8% | RPMI-8226 leukemia 37.6% | OVCAR-8 ovarian 32.3% | OVCAR-5 ovarian 42.6% | OVCAR-4 ovarian 50.9% | IGROV1 ovarian 20.1%

CCCCCCC(=O)C(C)C
inactive: SR leukemia 90.7% | RPMI-8226 leukemia 105% | OVCAR-8 ovarian 99.1% | OVCAR-5 ovarian 110% | OVCAR-4 ovarian 110% | SK-OV-3 ovarian 110% | IGROV1 ovarian 102% | OVCAR-3 ovarian 107% | HS 578T breast 105% | NCI/ADR-RES ovarian 103%

COC(=O)C(C(=O)OC)C(Br)C(Br)C(Br)c1ccccc1 (centres undefined)
active: SR leukemia -10%
inactive: RPMI-8226 leukemia 80.5% | OVCAR-8 ovarian 91.8% | OVCAR-5 ovarian 120% | OVCAR-4 ovarian 90.1% | SK-OV-3 ovarian 109% | IGROV1 ovarian 107% | OVCAR-3 ovarian 92.6% | NCI/ADR-RES ovarian 111%

CCCCCCCCCCCCCCCCNC(=S)N/N=C/c1ccc(O)cc1O
inactive: SR leukemia 41.2% | RPMI-8226 leukemia 59.7% | OVCAR-8 ovarian 56.2% | OVCAR-5 ovarian 95.3% | OVCAR-4 ovarian 66.9% | SK-OV-3 ovarian 87.7% | IGROV1 ovarian 55.2% | OVCAR-3 ovarian 73.1% | HS 578T breast 97.6% | NCI/ADR-RES ovarian 69.9%

From PubChem BioAssay (NCI)
